Screening data as filed in PubChem.
Compounds with a hit are over-represented: about 18% of the library has one in this group of screens.
TDP1 cell CPT: qHTS for Inhibitors of human tyrosyl-DNA phosphodiesterase 1 (TDP1): qHTS in cells in presence of CPT; chicken DT40 Tdp1-/-;hTDP1 cells + 20 nM CPT, ATP luminescence, 48 h; Potency, µM (titrated, usually from 46.2 µM), inactives show at the top dose activity change, negative = growth inhibition, hits mostly inhibitors; 12% of 420,000 active; AID 686979, 2013; further: nearly all actives have a fitted effect of over 55% in size
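Chicken DT40 Tdp1-/- cells complemented with human TDP1, 400 cells/well, exposed to compounds plus 20 nM camptothecin for at least 48 h at 37 C; viability read as ATP content by CellTiter-Glo luminescence.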
GCN5L2 inh: qHTS Assay for Inhibitors of GCN5L2; Histone acetyltransferase KAT2A (Homo sapiens), Q92830; GCN5L2 HAT assay, ThioGlo1 CoA-SH fluorescence; Potency, µM (doses to about 58.9 µM), for the others: top-dose activity change, negative = inhibition, most hits filed as inhibitors; 0.21% of 390,000 active
Target sequence (Q92830 whole entry, looked up): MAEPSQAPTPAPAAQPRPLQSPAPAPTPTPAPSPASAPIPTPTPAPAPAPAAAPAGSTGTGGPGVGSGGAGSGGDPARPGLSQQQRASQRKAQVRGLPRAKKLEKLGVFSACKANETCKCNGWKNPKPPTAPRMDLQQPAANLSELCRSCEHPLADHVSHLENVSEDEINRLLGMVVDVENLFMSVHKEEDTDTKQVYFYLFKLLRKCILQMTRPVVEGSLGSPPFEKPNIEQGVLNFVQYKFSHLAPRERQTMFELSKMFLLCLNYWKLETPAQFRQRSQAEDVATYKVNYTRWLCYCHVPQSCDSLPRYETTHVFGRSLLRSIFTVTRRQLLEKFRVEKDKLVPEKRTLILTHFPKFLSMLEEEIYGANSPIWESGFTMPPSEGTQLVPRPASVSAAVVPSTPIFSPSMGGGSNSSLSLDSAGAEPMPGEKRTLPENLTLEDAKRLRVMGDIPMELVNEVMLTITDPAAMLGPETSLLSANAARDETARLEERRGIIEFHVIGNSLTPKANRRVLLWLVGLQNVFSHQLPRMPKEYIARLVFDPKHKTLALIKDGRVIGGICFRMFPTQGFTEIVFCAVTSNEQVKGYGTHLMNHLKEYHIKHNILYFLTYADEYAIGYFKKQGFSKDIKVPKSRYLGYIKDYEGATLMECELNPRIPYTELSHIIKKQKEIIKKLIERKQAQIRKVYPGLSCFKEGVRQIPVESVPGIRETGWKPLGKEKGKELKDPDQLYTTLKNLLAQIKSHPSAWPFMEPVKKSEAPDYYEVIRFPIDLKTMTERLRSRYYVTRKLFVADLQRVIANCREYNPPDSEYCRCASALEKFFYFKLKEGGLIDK
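Preincubate 20nM GCN5L2 with compound 15 min, RT → add 50uM ThioGlo1 + 75uM H3(1-25) + 70uM acetyl-CoA → read fluorescence 0 and 20 min. Primary qHTS; fluorescent artifacts likely.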
VDR inhibitor: Inhibitors of the vitamin D receptor (VDR): qHTS | VDR-SRC2-3 peptide fluorescence polarization, 2 h | Potency, µM, for the others: max response, negative = inhibition, usual class: inhibitors | 0.93% of 400,000 active
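FP read-out; VDR + SRC2-3 coactivator peptide; 23 nl compound by pintool; 2 h RT incubation; reagents held at 4 deg C, protected from light.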
DT40 TDP1 no CPT: qHTS for Inhibitors of human tyrosyl-DNA phosphodiesterase 1 (TDP1): qHTS in cells in absence of CPT | DT40 Tdp1-/- hTDP1 cells, no CPT, ATP luminescence, 48 h | Potency, µM (doses to about 46.2 µM), for the others: at the highest dose activity change, negative = growth inhibition, actives largely listed as inhibitors | 15% of 420,000 active | AID 686978, 2013; further: nearly all actives have a fitted effect of over 55% in size
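Chicken DT40 Tdp1-/- cells stably complemented with human TDP1 were seeded at 400 cells/well with DMSO in place of 20 nM camptothecin. After compound pinning, cells grew at least 48 hr at 37 °C; viability read by CellTiter-Glo luminescence.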
TDP1 inh: qHTS Assay for Inhibitors of Tyrosyl-DNA Phosphodiesterase (TDP1). recombinant TDP1, AlphaScreen DNA substrate cleavage. Potency, µM (titrated, usually from 130 µM), for inactives: at the top dose activity change, negative = inhibition, actives largely listed as inhibitors. 0.28% of 350,000 active. AID 485290, 2010; further: nearly all actives have a fitted effect of over 40% in size
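Recombinant E. coli-expressed Tdp1 (1 nM) preincubated with compound 15 min at RT, then 5'-biotin/3'-phosphotyrosine-FITC DNA substrate (15 nM) added for 5 min. AlphaScreen beads (10 ug/ml) added, 10 min RT; tyrosine-FITC cleavage read as signal loss.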
PLK1 PBD inh: qHTS for Inhibitors of PLK1-PDB (polo-like kinase 1 - polo-box domain): Primary Screen; 2.8% of 360,000 active; Potency, µM, for the others: max response, negative = inhibition, usual class: inhibitors; AID 720504, 2013; Plk1 PBD binding of FITC phosphopeptide, fluorescence polarization; Serine/threonine-protein kinase PLK1 (Homo sapiens), P53350; further: series mostly up to about 57 µM; nearly all actives have a fitted effect of over 65% in size
Active calls of the source: *; [ ] = dose if it differs, or a comment. The call rests on the fitted dose curve; in most records, active means well fitted curve in the direction sought with a large enough effect; inconclusive means small, poorly fitted or top-dose-only effect, or another doubt; inactive means no such curve, though single readings can be large; an effect the other way counts as inactive or inconclusive. On the % scale 0 is the no-effect control and ±100 the full control effect; potency means the concentration at half of the fitted maximal effect.

Results for COc1ccc(-c2cn3c(C)c(C(=O)N4CCN(c5ccccc5F)CC4)sc3n2)cc1 ?
TDP1 cell CPT: 23µM*; GCN5L2 inh: -4%; VDR inhibitor: -28%; DT40 TDP1 no CPT: 18µM*; PLK1 PBD inh: 0%

Results for CC(C)CCCN1C(Nc2ccccc2)=NC[C@@H]1CC(C)C ?
TDP1 cell CPT: inconclusive; GCN5L2 inh: 1%; VDR inhibitor: -16%; DT40 TDP1 no CPT: 18µM*; PLK1 PBD inh: -18%

How did O=C(OCc1ccccc1)c1cccc(-c2nnn(Cc3ccccc3)n2)c1 do in these assays?
TDP1 cell CPT: -11%; GCN5L2 inh: -4%; VDR inhibitor: 5%; DT40 TDP1 no CPT: -2%; PLK1 PBD inh: -1%

Results for Cc1cccc(OCCSCc2nc3ccccc3[nH]2)c1 ?
TDP1 cell CPT: 16µM*; GCN5L2 inh: 0%; VDR inhibitor: 3%; DT40 TDP1 no CPT: 21µM*; TDP1 inh: 6%; PLK1 PBD inh: 0%

What do the screens show for `O=C(OCCOc1ccc(F)cc1)c1ccc(S(=O)(=O)N2CCCC2)cc1`?
TDP1 cell CPT: -9%; GCN5L2 inh: -18%; VDR inhibitor: -26%; DT40 TDP1 no CPT: 2.3µM*; TDP1 inh: -10%[56.1 µM]; PLK1 PBD inh: -21%

Results for COc1ccc(-c2cc(NC(C)=O)c3ncc(-c4cccc(C(C)=O)c4)n3c2)cc1OC ?
TDP1 cell CPT: 21µM*; DT40 TDP1 no CPT: 21µM*; PLK1 PBD inh: inconclusive

Results for O=C(c1ccccc1)c1ccc(C(=O)N2CCN(c3ccccc3O)CC2)cc1 ?
TDP1 cell CPT: 26µM*; DT40 TDP1 no CPT: 12µM*; PLK1 PBD inh: 3%

Results for O=C(CSc1nnc(-c2ccc(O)cc2)n1Cc1ccccc1)NNC(=O)c1ccc(Br)cc1 ?
TDP1 cell CPT: -3%; GCN5L2 inh: -1%; VDR inhibitor: -5%; DT40 TDP1 no CPT: 1%; TDP1 inh: 5%; PLK1 PBD inh: inconclusive

Results for c1nc(N2CCNCC2)c2cc(-c3ccoc3)ccc2n1 ?
TDP1 cell CPT: 2%; GCN5L2 inh: -18%; VDR inhibitor: -29%; DT40 TDP1 no CPT: 2%

How did Cc1cccc(N2CCN(C(=O)c3ccc4c(c3)NC(=O)C(CSCc3cccc(F)c3)N4)CC2C)c1 (stereo not drawn) do in these assays?
TDP1 cell CPT: inconclusive; GCN5L2 inh: 14µM*; VDR inhibitor: inconclusive; DT40 TDP1 no CPT: inconclusive; TDP1 inh: 3%; PLK1 PBD inh: inconclusive

What do the screens show for `Cc1ccc(C2=NN3C(=O)c4ccccc4C3C2)cc1` (stereo not drawn)?
TDP1 cell CPT: -30%; GCN5L2 inh: 0%; VDR inhibitor: -18%; DT40 TDP1 no CPT: inconclusive; TDP1 inh: 0%; PLK1 PBD inh: -4%

How did CCOC(=O)CSc1nc2c(c(=O)[nH]c(=O)n2C)n1C/C=C(/C)Cl do in these assays?
TDP1 cell CPT: 3%; GCN5L2 inh: -5%; VDR inhibitor: inconclusive; DT40 TDP1 no CPT: -25%; TDP1 inh: 5%; PLK1 PBD inh: inconclusive

How did CC(O)(COc1ccccc1)c1ccc2c(c1)CN(Cc1ccccn1)CCO2 (stereo not drawn) do in these assays?
TDP1 cell CPT: -1%[9.04 µM]; DT40 TDP1 no CPT: -20%

What do the screens show for `O=C(O)CC(NS(=O)(=O)c1ccc(Cl)s1)c1ccccc1` (stereo not drawn)?
TDP1 cell CPT: 1%; GCN5L2 inh: -29%; VDR inhibitor: -5%; DT40 TDP1 no CPT: 28%; TDP1 inh: -2%

What do the screens show for `CS(=O)(=O)CCCCN=C=S`?
TDP1 cell CPT: inconclusive; GCN5L2 inh: -8%; VDR inhibitor: inconclusive; DT40 TDP1 no CPT: 18µM*; TDP1 inh: -4%

Results for COc1cccc(/C=C/c2ccncc2)c1OC ?
TDP1 cell CPT: inconclusive; GCN5L2 inh: 0%; VDR inhibitor: -8%; DT40 TDP1 no CPT: 23µM*; TDP1 inh: -3%; PLK1 PBD inh: -8%

How did O=C(c1ccc2c(=O)n(CC3CCCO3)c(=S)[nH]c2c1)N1CCN(C(=O)c2ccco2)CC1 (stereo not drawn) do in these assays?
TDP1 cell CPT: inconclusive; VDR inhibitor: 2%; DT40 TDP1 no CPT: inconclusive

How did CC(C)(C)OC(=O)N1CCC(c2c(C(=O)NCc3ccco3)cnn2-c2ccc(F)cc2)CC1 do in these assays?
TDP1 cell CPT: inconclusive; GCN5L2 inh: -1%; VDR inhibitor: -9%; DT40 TDP1 no CPT: inconclusive; TDP1 inh: 0%

How did COCc1ccc(CN2CCOc3ccc(C4=Cc5ccccc5C4)cc3C2)o1 do in these assays?
TDP1 cell CPT: 1%[9.04 µM]; DT40 TDP1 no CPT: -23%

What do the screens show for `Cc1ccc(C(C[N+](=O)[O-])c2c(C)[nH]n(-c3ccccc3)c2=O)cc1` (stereo not drawn)?
TDP1 cell CPT: 4.6µM*; GCN5L2 inh: -2%; VDR inhibitor: 45µM*; DT40 TDP1 no CPT: 5.8µM*; TDP1 inh: 5%; PLK1 PBD inh: -28%

How did CC1(C)CC(=O)C2=C(C1)NC(Nc1nc3ccccc3o1)=NC2c1cccc(O)c1 (stereo not drawn) do in these assays?
TDP1 cell CPT: 7%; VDR inhibitor: -6%; DT40 TDP1 no CPT: inconclusive; TDP1 inh: 0%

How did CCOc1cc(C(=O)OCc2cc(=O)n3nc(C4CC4)sc3n2)cc(OCC)c1OCC do in these assays?
TDP1 cell CPT: inconclusive; GCN5L2 inh: 0%; VDR inhibitor: 4%; DT40 TDP1 no CPT: 21µM*; TDP1 inh: 5%

How did O=[N+]([O-])c1ccc(Sc2nnnn2-c2ccccc2)c(Cl)c1 do in these assays?
TDP1 cell CPT: inconclusive; GCN5L2 inh: -8%[0.501 µM]; VDR inhibitor: 1%; DT40 TDP1 no CPT: 21µM*; TDP1 inh: 5%; PLK1 PBD inh: -18%

Results for Cc1ccc(S(=O)(=O)N/N=C\c2ccccc2OCc2ccccc2)cc1 ?
TDP1 cell CPT: inconclusive; GCN5L2 inh: -5%; VDR inhibitor: -4%; DT40 TDP1 no CPT: 18µM*; TDP1 inh: 4%; PLK1 PBD inh: -4%
